Values joined by “and” are separate entries in the source; they are usually repeats but may differ in a detail not shown here. Equal entries are not always repeated. Active and inactive are the calls of the source.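 How the source made its calls: active means compounds whose cell count with miR-34 switched on is under 0.7 times the count with it off; inactive means the rest.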
Assay: sensitizers of A549 cells to miR-34 induction, primary screen, imaging, A549 dox-inducible miR-34, nuclei and caspase counts (AID 1347080); further: test concentration not given here
Conditions: A549 miR-34 inducible, Hoechst nuclei count, 48 h
[1] = stronger effect = lower value, cell number ratio, induced over uninduced
[2] = measured here: relative caspase fold change +Dox/-Dox
[3] = measured here: total cells with miR-34 induction, stronger effect = lower value
[4] = measured here: total cells without miR-34 induction

Compound | fold change [1] | fold change [2] | cell count [3] | cell count [4]
CCN(CC)c1ccc(C2=C(Cl)C(=O)c3ncccc3C2=O)cc1 | 1.01 (inactive) | 1.74 | 4440 | 4390
CCCCC[C@H](O)/C=C/[C@H]1C(=O)C[C@H](O)[C@@H]1C/C=C\CCCC(=O)NCCO | 1.05 (inactive) | 1.15 | 6200 | 5900
CC(C)CCCCCCC/C=C/C(=O)O | 0.859 (inactive) | 0.582 | 5080 | 5910
CCCCCCCCCCCCCCCCCCCCCC(=O)NCCO | 1.03 (inactive) | 0.641 | 6180 | 5980
CCCCC[C@H](O)/C=C/[C@H]1[C@H](O)CC(=O)[C@@H]1C/C=C\CCCC(=O)OCC(O)CO (stereo partly drawn) | 0.945 (inactive) | 0.932 | 5540 | 5860
C#CCCCCCCCCCNC(=O)Oc1cccc(-c2cccc(C(N)=O)c2)c1 | 0.97 (inactive) | 1.13 | 5690 | 5860
CCCCC/C=C\C/C=C\C/C=C\C/C=C\CCCC(=O)OCC | 0.807 (inactive) | 0.655 | 5170 | 6410
CCCCCCCCCCCCCCCC(=O)N[C@H](C)CO | 0.916 (inactive) | 0.934 | 5780 | 6310
CCCCC[C@](C)(O)/C=C/[C@H]1[C@H](O)CC(=O)[C@@H]1CCCCCCC(=O)O | 1 (inactive) | 1.58 | 5750 | 5720
CCCCC[C@H](O)/C=C/[C@@H]1[C@@H](C/C=C\CCCC(=O)NCCO)[C@@H](O)C[C@@H]1O | 0.916 (inactive) | 1.36 | 5800 | 6330
O=C1OC2(c3ccc(O)cc3Oc3cc(Oc4ccc(O)cc4)ccc32)c2ccccc21 (stereo not drawn) | 0.956 (inactive) | 1.49 | 6230 | 6520
CC(Sc1nc2ccccc2[nH]1)C(=O)N/N=C/c1cc(Br)ccc1O (stereo not drawn) | 1.01 (inactive) | 1.43 | 6060 | 6010
O=C(O)CCC/C=C\C[C@@H]1[C@@H](/C=C/[C@@H](O)COc2ccccc2)[C@H](O)C[C@@H]1O | 0.956 (inactive) | 1.11 | 6410 | 6700
CC/C=C\C/C=C\C/C=C\CCCCCCCC(=O)N[C@@H](Cc1ccc(O)cc1)C(=O)O | 0.852 (inactive) | 2.46 | 5060 | 5940
CCCCCCCCCCCCCCCCCCCC(=O)NCCO | 1.07 (inactive) | 0.773 | 6530 | 6100
C=C1C[C@@H](O)[C@H](/C=C/[C@@H](O)CCCCC)[C@H]1C/C=C\CCCC(=O)O | 0.899 (inactive) | 1.24 | 5620 | 6250
CCCCCC#CCC#CCC#CCCCCCCC(=O)O | 0.97 (inactive) | 0.33 | 5730 | 5910
CCCCC[C@@H](O)/C=C/[C@@H]1[C@H](C/C=C\CCCC(=O)O)[C@@H](O)C[C@H]1O | 0.832 (inactive) | 1.39 | 5000 | 6010
COc1ccc(/C=C/C(=O)Nc2c(O)cccc2C(=O)O)cc1OC | 0.585 (active) | 0.687 | 3430 | 5870
CCCCC[C@@H](O)/C=C/[C@H]1[C@H](O)CC(=O)[C@@H]1C/C=C\CCCC(=O)O | 0.971 (inactive) | 1.57 | 6000 | 6180
CCCCCOc1ccccc1C(O)CC#CCCCC(=O)OC (stereo not drawn) | 0.937 (inactive) | 1.89 | 5930 | 6340

Compound | fold change [1] | fold change [2] | cell count [3] | cell count [4]
O=C(O)CCC/C=C\C[C@@H]1C(=O)C[C@@H](O)[C@@H]1/C=C/[C@@H](O)CC1CCCCC1 | 1.22 (inactive) | 0.461 | 7070 | 5800
CC/C=C\C/C=C\C/C=C\C/C=C\C/C=C\CCCC(=O)O[C@H](COCCCCCCCCCCCCCCCC)COP(=O)([O-])OCC[N+](C)(C)C | 0.886 (inactive) | 1.31 | 5330 | 6010
CCCCC[C@H](O)/C=C/[C@@H]1[C@@H](C/C=C\CCCC(=O)N(C)C)[C@@H](O)C[C@H]1O | 0.94 (inactive) | 1.13 | 5150 | 5480
CCCC1([C@@H](O)C/C=C/[C@H]2[C@H](O)CC(=O)[C@@H]2CCCCCCC(=O)O)CCC1 | 0.95 (inactive) | 1.46 | 5970 | 6280
OCC(O)[C@@H](O)CO (stereo partly drawn) | 0.92 (inactive) | 0.896 | 8910 | 9680
COc1ccc2cc(C(C#N)OC(=O)CC3OC3c3ccccc3)ccc2c1 (stereo not drawn) | 0.909 (inactive) | 0.7 | 5490 | 6040
CCCCCC(=O)OC[C@H](CO)OC(=O)CCCCC | 0.964 (inactive) | 0.528 | 5390 | 5590
CCCCC[C@@H](O)/C=C/[C@H]1[C@H](O)CC(=O)[C@@H]1CCCCCCC(=O)O | 0.974 (inactive) | 1.39 | 5460 | 5600
C[C@@H](O)CCC[C@@H](O)/C=C/[C@@H]1[C@@H](CCCCCCC(=O)O)[C@@H](O)C[C@H]1O | 0.879 (inactive) | 1.31 | 5220 | 5940
CCCCCCCCCCCCCCCC(=O)SCCOP(=O)([O-])OCC[N+](C)(C)C | 1.04 (inactive) | 0.949 | 6100 | 5890
CCCCC[C@H](O)/C=C/[C@@H]1[C@H]2C[C@H](CCCCC(=O)O)O[C@H]2C[C@H]1O | 0.999 (inactive) | 1.41 | 6310 | 6310
CCCCCCCCCCCCCCCC(=O)OC[C@H](COP(=O)([O-])OCC[N+](C)(C)C)OC(=O)CCCC(=O)/C=C/C(=O)O | 1 (inactive) | 0.771 | 5760 | 5760
CCCCC[C@H](O)/C=C/[C@@H]1[C@H](CCCCCCC(=O)O)[C@H](O)C[C@H]1O | 0.963 (inactive) | 1.17 | 6030 | 6260
CCCCC[C@@](C)(O)/C=C/[C@H]1C=CC(=O)[C@@H]1C/C=C\CCCC(=O)O | 0.996 (inactive) | 1.14 | 5680 | 5710
CCCCCCCCCCCCCCCCOC[C@H](COP(=O)([O-])OCC[N+](C)(C)C)SC(=O)CCCCCC | 0.987 (inactive) | 1.56 | 5880 | 5950
CCCCCNC1=C(c2cn(C)c3ccccc23)C(=O)N(C)C1=O | 0.981 (inactive) | 1.69 | 6020 | 6140
C=C1C[C@H](O)[C@H](C/C=C\CCCC(=O)O)[C@H]1/C=C/C(=O)CCCCC | 1.11 (inactive) | 1.24 | 5720 | 5160
CC(C)Oc1ccc(Cc2ccc(NC3=NCCN3)cc2)cc1 | 0.976 (inactive) | 0.967 | 5900 | 6040
CCCCC[C@H](O)CC[C@@H]1[C@@H](C/C=C\CCCC(=O)O)[C@@H](O)C[C@H]1O | 0.936 (inactive) | 1.41 | 6190 | 6610
CC(=O)OCC(=O)[C@@]12N=C(C)O[C@@H]1CC1C3CCC4=CC(=O)C=C[C@]4(C)C3[C@@H](O)C[C@@]12C (stereo partly drawn) | 0.915 (inactive) | 0.993 | 6330 | 6910
CCCCC/C=C\C/C=C\C/C=C\C/C=C\CCCC(=O)O[C@H](COCCCCCCCCCCCCCCCC)COP(=O)([O-])OCC[N+](C)(C)C | 0.94 (inactive) and 0.936 (inactive) | 1.77 and 0.976 | 5550 and 5760 | 5910 and 6160

Reference: PubChem BioAssay
